# IMPase cell inh: IMPase inhibition in cells; 120,000 tested, under 10 active; inhibition (IP1 accumulation), % at 46.1 µM; CHO-M1 cells, IP1 accumulation, HTRF TR-FRET ratio; P97697; active = well fitted curve in the direction sought with a large enough effect in the signal ratio, not every such curve was filed as active; inconclusive = small, poorly fitted or top-dose-only effect, or a change in a side signal; inactive = no such curve, though single readings can be large or run the other way; the % refers to the signal ratio;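 also: cells stimulated with carbachol in lithium chloride buffer; plate controls were DMSO basal wells for no effect and reference inhibitor wells for full effect; higher means more IMPase inhibition seen as more IP1 and lower FRET ratio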
# Target sequence (P97697 whole entry, looked up): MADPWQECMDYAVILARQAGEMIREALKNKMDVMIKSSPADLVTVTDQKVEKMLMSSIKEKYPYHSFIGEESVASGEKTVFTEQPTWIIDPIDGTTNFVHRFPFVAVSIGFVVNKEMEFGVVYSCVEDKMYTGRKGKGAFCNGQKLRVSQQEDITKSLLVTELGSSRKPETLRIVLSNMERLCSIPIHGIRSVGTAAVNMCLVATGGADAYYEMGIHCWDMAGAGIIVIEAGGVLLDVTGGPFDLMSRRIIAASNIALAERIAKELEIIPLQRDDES
#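 CHO-M1, 2000 cells/well, cultured 16–30 h; cpd up to 46 uM; carbachol (50 uM solution, stimulation buffer w/ 50 mM LiCl, pH 7.4), 30 min 37C; IP-One TR-FRET, 10 min RT; Ex 320/Em 665, 620; Hill-fit AC50.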
# ALDH1A1 inh: ALDH1A1 (human) enzyme inhibition | P00352 | Purified ALDH1A1, NADH fluorescence, propionaldehyde substrate | Potency, µM (titrated, usually from 75.3 µM), for the others: at the highest dose activity, negative = inhibition, actives largely listed as inhibitors | 220,000 compounds, 7.3% hits | AID 1030;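 also: potency is read from the fitted curve at half-maximal effect; plate controls were no enzyme wells and a reference inhibitor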
# 12-hLO inh: blocks human 12-lipoxygenase activity; P18054; Potency, µM (titrated, usually from 57.1 µM), without a hit: top-dose activity change, negative = inhibition, most hits filed as inhibitors; 150,000 compounds, 0.12% hits; AID 1452; purified 12-hLO, xylenol orange hydroperoxide absorbance; active = well fitted curve in the direction sought with a large enough effect; inconclusive = small, poorly fitted or top-dose-only effect, or another doubt; inactive = no such curve, though single readings can be large; an effect the other way counts as inactive or inconclusive; also: potency is read from the fitted curve at half-maximal effect; nearly all actives have a fitted effect of over 55% in size
#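 150 nM 12hLO, 25 mM Hepes pH 7.0 + 0.01% Triton X-100; cpd preinc 15 min RT; 40 uM arachidonic acid, 30 min RT; Fe-XO 30 min; A573/A405 ratio as read-out.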
# PNC inhibitor: blocks assembly of the perinucleolar compartment | PC3M PTB-GFP, PNC prevalence imaging, 16 h; active compounds read low | 140,000 compounds, 3.1% hits | activity change (PNC), negative = inhibition, % at 10 µM;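 active = readout at or below -70, meaning at least 70% loss of cells showing the perinucleolar compartment, a nuclear body marking cancer cells; inconclusive = readout between -30 and a set limit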;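 also: plate controls were DMSO wells for no effect and camptothecin positive control wells for full effect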
#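 PC3M cells stably expressing PTB-GFP, 750–1000 cells/well, treated 16 h at 37 °C with compound (23 nl of library stock), in duplicate. After paraformaldehyde fixation and Hoechst stain, imaged at 20x; PNC prevalence scored by image analysis.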
# IMPase Li inh: membrane-permeable IMPase blocker, potentiated with lithium | CHO-M1 cells, IP1 TR-FRET (IP-One), carbachol + lithium | Potency, µM (highest dose often 59.4 µM), inactives show at the highest dose activity, negative = IMPase inhibition, hits mostly inhibitors | 210,000 compounds, 0.35% hits; active = well fitted curve in the direction sought with a large enough effect; inconclusive = small, poorly fitted or top-dose-only effect, or another doubt; inactive = no such curve, though single readings can be large; an effect the other way counts as inactive or inconclusive;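 also: IP1 builds up when IMPase is blocked and the TR-FRET signal falls; potency is read from the fitted curve at half-maximal effect; plate controls were basal vehicle for no effect and high inhibitor control for full effect; nearly all actives have a fitted effect of over 50% in size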
#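 CHO cells stably expressing M1 receptor (2000/well) were cultured 16–30 h, then exposed to compounds with a small lithium addition for 30 min at 37C. IP1 was measured by TR-FRET competition; AC50 from Hill fits.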
# HPGD inh: blocks human HPGD enzyme activity | P15428 | purified HPGD, NADH fluorescence kinetic, PGE2 substrate | Potency, µM, for the others: at the top dose activity change, negative = inhibition, most hits filed as inhibitors | 150,000 compounds, 4.3% hits; also: potency is read from the fitted curve at half-maximal effect
# Target sequence (P15428 whole entry, looked up): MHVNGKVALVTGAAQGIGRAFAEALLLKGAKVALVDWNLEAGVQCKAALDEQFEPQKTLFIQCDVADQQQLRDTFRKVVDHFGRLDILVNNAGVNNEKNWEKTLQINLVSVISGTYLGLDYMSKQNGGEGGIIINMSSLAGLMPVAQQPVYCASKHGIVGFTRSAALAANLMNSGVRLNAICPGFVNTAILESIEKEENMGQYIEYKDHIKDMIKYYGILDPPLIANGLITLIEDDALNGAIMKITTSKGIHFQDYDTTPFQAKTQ
#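 NADH formation kinetics: reaction with 30 uM PGE2 and 1 mM NAD+ (final), 20 nM enzyme, Tris-HCl pH 8 with Tween 20, after 15 min compound preincubation at room temperature. Fluorescence change, last versus first of five reads.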
# Numbers without * were called inactive; ? = inconclusive; · = not tested or not shown; [ ] = dose if it differs, or a comment. An excerpt weighted towards active compounds, which were near 11% of everything screened. Unless noted, calls follow the shape of the dose curve; as a rule, active = well fitted inhibition curve with a large enough effect (not every such curve was filed as active); inconclusive = small, poorly fitted or top-dose-only effect, or another doubt; inactive = no such curve, though single readings can be large or run the other way. Unless noted, % is scaled to controls: 0 for no effect and ±100 for the full control effect.
SMILES,IMPase cell inh,ALDH1A1 inh,12-hLO inh,PNC inhibitor,IMPase Li inh,HPGD inh
N#CCC(=O)NNC(=S)Nc1ccccc1C(F)(F)F,·,17.8µM*,·,·,3.8%,·
Cc1cc(C(=O)CN2C(=O)NC3(CCCc4sccc43)C2=O)c(C)n1-c1ccccc1 (configuration not stated),·,28.2µM*,0.0%,-2.7,4.2%,-12.3%
O=C(COC(=O)c1cc(-c2cccs2)nc2ccccc12)NCc1ccco1,-14.2,?,?,?,7.94µM*,?
Fc1cccc(Cl)c1CSc1nnnn1-c1ccc2c(c1)OCO2,-2.1,14.1µM*,-10.8%,48.2,-6.1%[38.3 µM],-15.7%
CC(C)CO[C@H](c1ccc2c(c1)OCO2)[C@H](C)Br,·,-15.2%[13.5 µM],-10.1%[11.4 µM],·,-2.9%,-8.8%
CCCC(=O)NC(=S)Nc1cccc(C(C)=O)c1,-8.8,-11.2%,-5.8%,37.5,-12.0%[38.3 µM],15.8µM*
CN(C)CC(O)COc1cc2ccccc2cc1C(=O)N1CCCCC1 (configuration not stated),6.0,-1.3%,-0.6%,8.1,-7.2%[38.3 µM],28.2µM*
Cn1ncc([N+](=O)[O-])c1C(=O)Nc1ccc(-c2nc3ccccc3[nH]2)cc1,8.7,-1.9%,-1.5%,28.1,33.1%[38.3 µM],-5.0%
CC1(C)NC(=O)N(CCOCCOc2ccc3ccccc3c2Br)C1=O,1.7,-8.4%,6.0%,-111.1*,-9.1%[38.3 µM],-24.8%
CCOC(=O)c1ccc(N2C(=O)CC(N3CCC(C(N)=O)(N4CCCCC4)CC3)C2=O)cc1 (configuration not stated),1.2,8.91µM*,1.8%,?,-6.7%,-13.0%
COC(=O)C/C=C\[C@@H](C)[C@@H](/C=N\O[C@@H](C)c1cn([C@H](CO)Cc2ccccc2)nn1)NS(=O)(=O)c1ccc(C)cc1,·,3.6%[13.5 µM],·,·,·,·
Cc1ccccc1Nc1nnc(-c2ccc(C)c(S(=O)(=O)NCC3CCCO3)c2)c2ccccc12 (configuration not stated),3.2,·,·,·,·,·
Cn1c(=O)c2[nH]c(CCCCC(=O)O)nc2n(C)c1=O,·,?,-4.1%[11.4 µM],·,3.7%,-0.6%
COc1ccc(CN2CCN(C(=O)C3CCC(CNS(=O)(=O)c4ccc(C)cc4)CC3)CC2)c(OC)c1OC (configuration not stated),·,20µM*,·,·,20.5%,·
Cc1ccc(/C=C(/C#N)C(=O)NC(=O)Oc2ccccc2)cc1,10.6,3.9%,-3.5%,-101.4*,10.3%[38.3 µM],-17.2%
CCCCN(Cc1ccccc1)C(=O)C1CCN(S(=O)(=O)c2c(C)noc2C)CC1,-4.3,8.0%,5.2%,-28.8,25.2%[38.3 µM],-14.0%
CCCc1cc2c(n1Cc1cc(F)cc(F)c1)C(C)C1CN(C(=O)c3ccccc3)C(C)(C(=O)OC)C21 (configuration not stated),·,-1.7%,-5.8%,·,5.4%,-12.1%
CCOC(=O)c1sc(NC(=O)COc2ccccc2Cl)c(C(=O)OCC)c1C,9.5,·,·,·,·,·
Cc1ccc(NC(=O)/C(=C\c2ccc([N+](=O)[O-])cc2)NC(=O)c2ccccc2)cc1,1.7,-5.7%,-9.9%,-4.7,17.2%[38.3 µM],-10.2%
COCCn1c(=NC(=O)c2sc3ccccc3c2Cl)sc2cc(S(N)(=O)=O)ccc21,·,?,1.6%,26.4,11.2µM*,?
N#CCCn1c(=O)c(-c2cccc(C#N)c2)nc2cnc(Oc3cccc(Cl)c3)nc21,·,?,·,·,11.1%,·
Cc1ccn2cc(CCNC(=O)c3ccc(Br)o3)nc2c1,-2.6,5.7%,-2.8%,?,29.8%[38.3 µM],-9.2%
CCN1CCN(Cc2nc3c(c(=O)n(C)c(=O)n3C)n2CCc2ccccc2)CC1,·,2.1%,-4.3%,?,-4.0%,0.1%
C#CCN(C)CCCOc1ccc(Cl)cc1Cl,-7.6[20.6 µM],5.1%,-0.1%,12.3,1.7%,14.1µM*
C/C=C/c1ccc(OCCCNC2CCCC2)c(OC)c1,8.5,28.2µM*,-6.7%,?,35.6%[38.3 µM],-5.6%
COc1ccccc1C(=O)CSc1n[nH]c(N)n1,-1.2,11.2µM*,-3.1%,-26.0,-10.1%[38.3 µM],-22.6%
CCc1ccc(-c2nc(SCC(=O)NCC3CCCO3)c(-c3ccc(F)cc3)[nH]2)cc1 (configuration not stated),2.4,·,·,·,·,·

# Compound activity (PubChem BioAssay)
